The list is not random: actives were taken first. Their share in the collection is about 2.4%.
A3G deaminase = inhibitors of human APOBEC3G DNA deaminase; Q9HC16; inhibition, % at 20 µM; 0.28% of 330,000 active; recombinant A3G, ssDNA deamination FAM/TAMRA fluorescence; AID 493012;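 active = inhibition of at least 40% at 20 µM, with no more than 30% in the related APOBEC3A deaminase screen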;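 also: plate controls were DMSO wells with A3G for no effect and wells lacking A3G enzyme for full effect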
Target sequence (Q9HC16 whole entry, looked up): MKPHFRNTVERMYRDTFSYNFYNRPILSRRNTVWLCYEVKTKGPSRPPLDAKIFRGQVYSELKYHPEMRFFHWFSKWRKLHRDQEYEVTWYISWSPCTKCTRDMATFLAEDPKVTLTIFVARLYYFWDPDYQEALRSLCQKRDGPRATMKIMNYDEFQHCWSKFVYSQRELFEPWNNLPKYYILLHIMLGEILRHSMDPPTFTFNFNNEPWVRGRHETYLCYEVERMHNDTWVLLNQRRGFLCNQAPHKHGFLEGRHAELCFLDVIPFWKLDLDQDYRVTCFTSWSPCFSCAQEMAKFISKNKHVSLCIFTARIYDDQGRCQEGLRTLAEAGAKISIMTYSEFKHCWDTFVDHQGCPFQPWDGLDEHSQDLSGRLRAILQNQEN
PfGluPho inh = PfG6PD (Plasmodium falciparum) enzyme inhibition | AID 504690 | 0.78% of 350,000 active | inhibition, % at 20 µM | PfGluPho enzyme, NADPH resazurin-diaphorase fluorescence;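 active = inhibition reaching at least a set limit at 20 µM in the primary screen, cut at about 59% in these data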;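 also: 0% = DMSO wells with substrate and 100% = DMSO wells lacking glucose-6-phosphate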
M18AAP inhibitor = PfM18AAP enzyme inhibition; recombinant PfM18AAP, H-Glu-NHMec fluorogenic cleavage; inhibition, % at 7.35 µM; 1.2% of 290,000 active; AID 1822;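 active = inhibition above the campaign mean inhibition over all tested compounds plus 3 SD, cut at about 28% in these data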;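 also: 0% = plate median of test compound wells and 100% = 2 mM ZnCl2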
Yeast superoxide = yeast age-related superoxide inhibition as caloric restriction mimetic; S. cerevisiae aged cells, superoxide DHE fluorescence; active compounds read low; superoxide response (% of plate mean), % at 10 µM; 0.18% of 330,000 active; AID 2690;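 active = superoxide response under a set limit, about three screen SD below normal, cut at about 65% in these data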;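 also: yeast aged for seven days with compound at 30 °C before DHE staining; 100% = average MFI of all compound-treated wells on the plate with controls excluded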
APOBEC3A inh = inhibitors of human APOBEC3A DNA deaminase. 0.41% of 330,000 active. AID 493011. recombinant A3A, FAM/TAMRA ssDNA deamination fluorescence. inhibition, % at 20 µM;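 active = at least 40% inhibition at 20 µM here, with at most 30% in a related deaminase screen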;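 also: plate controls were A3A with DMSO for no effect and wells lacking A3A enzyme for full effect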
Target sequence (P31941 whole entry, looked up): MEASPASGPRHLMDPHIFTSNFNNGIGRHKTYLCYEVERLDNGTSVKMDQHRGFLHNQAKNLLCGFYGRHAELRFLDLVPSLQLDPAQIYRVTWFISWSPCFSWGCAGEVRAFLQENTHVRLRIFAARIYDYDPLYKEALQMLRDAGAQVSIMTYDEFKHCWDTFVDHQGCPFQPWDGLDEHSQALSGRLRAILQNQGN
PfGluPho conf = PfG6PD inhibition, single-dose confirmed | shares compounds with PfGluPho inh | recombinant PfGluPho, NADPH-diaphorase-resazurin fluorescence | inhibition, % at 20 µM | 34% of 2,400 active | AID 504753;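 active = inhibition of at least 50% at 20 µM in any single replicate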;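 also: 0% = DMSO with substrate and 100% = DMSO lacking glucose-6-phosphate substrate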
Diaph ctr 10uM = counter-screen for P. falciparum G6PD inhibitors: diaphorase inhibitors, oxidizers. shares compounds with PfGluPho inh. diaphorase-coupled resazurin reduction, fluorescence, NADPH 10 uM. inhibition, % at 20 µM. 39% of 820 active;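 active = average inhibition reaching 50% or more with the compound at 20 µM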;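 also: resorufin red fluorescence formed as diaphorase reduces resazurin using NADPH; 0% = DMSO with enzyme and 100% = DMSO without enzyme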
Diaphorase 30uM = diaphorase inhibition or oxidation at 30 uM NADPH. inhibition, % at 20 µM. 29% of 820 active. shares compounds with PfGluPho inh. AID 504863. Diaphorase/resazurin coupled assay, resorufin fluorescence;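 active = inhibition averaging 50% or more, tested at 20 µM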;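 also: 0% = DMSO with enzyme and 100% = DMSO wells lacking diaphorase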
* = called active by the depositor; · = no result shown.

SMILES | A3G deaminase | PfGluPho inh | M18AAP inhibitor | Yeast superoxide | APOBEC3A inh | PfGluPho conf | others
COc1cc(CNc2ccc3[nH]c(=O)[nH]c3c2)cc(Cl)c1OCC(=O)NC(C)(C)C | -3 | 83* | 0 | 108 | 0 | 38
Cc1nnc(N/N=C/c2ccc([N+](=O)[O-])cc2)n1N | -8 | 22 | 15 | 104 | 2 | ·
CC(CN1CCOCC1)OC(=O)c1ccccc1 (stereo unspecified) | -3 | -1 | 3 | 88 | -3 | ·
O=S(=O)(Nc1cccc2ncccc12)c1cccs1 | 4 | 99* | 1 | 86 | 2 | 61* | Diaph ctr 10uM=62*;Diaphorase 30uM=56*
Oc1ccc(Br)cc1C=Nc1ccc(Cl)cc1 | -7 | 1 | 0 | 99 | 2 | ·
O=C(NCCCO)c1ccc2nc(-c3ccco3)c(-c3ccco3)nc2c1 | · | 75* | 29* | · | · | -7
CCn1c(O)c(C=NC2CCCC2)sc1=S | 0 | 33 | 8 | 96 | -2 | ·
CN(C)S(=O)(=O)c1ccc(Cl)c(NC(=O)CN2CCCC2)c1 | -1 | 15 | 0 | 92 | 0 | ·
COc1ccccc1NC(=O)CCc1nnc2ccc(N3CCC4(CC3)OCCO4)nn12 | -1 | 6 | 7 | 86 | 12 | ·
COc1cc(/C=N/Nc2ncc(C(F)(F)F)cc2Cl)cc(OC)c1OC | -4 | 3 | 1 | 112 | 0 | ·
Clc1ccc2nc(-c3ccc(Cl)nc3)[nH]c2c1 | -8 | 110* | -4 | 103 | -1 | 55* | Diaph ctr 10uM=71*;Diaphorase 30uM=57*
COc1ccc2c(c1)-c1ccccc1S(=O)(=O)N2C | -4 | 60* | 3 | 101 | -2 | 30
O=c1[nH]c(=O)c2[nH]c(=S)n(-c3ccccc3)c2[nH]1 | · | 64* | · | · | · | 37
CC1=C(C(=O)OCc2ccccc2)C(c2cccnc2)n2nnnc2N1 (stereo unspecified) | -3 | 61* | 7 | 74 | -1 | 31
Cc1c(Cl)cccc1NC(=O)Nc1cc(C(C)(C)C)nn1C | 0 | 11 | 3 | 111 | 0 | ·
Cc1nnc(Sc2cc(NCCO)c([N+](=O)[O-])c3nonc23)s1 | · | 86* | -43 | · | · | 68* | Diaph ctr 10uM=-1;Diaphorase 30uM=20
S=c1[nH]nc(-c2cc(-c3ccccc3)n[nH]2)n1/N=C/C=C/c1ccccc1 | 20 | 8 | 18 | 113 | -7 | ·
O=C1CCN(Cc2ccccc2)C(=S)N1 | · | 10 | · | · | · | ·
CCCCn1c(N)c(N(CC(C)C)C(=O)C(C)SCc2nc3sc(C)c(C)c3c(=O)[nH]2)c(=O)[nH]c1=O (stereo unspecified) | 3 | 5 | · | 85 | -2 | ·
Nc1nonc1-n1nnc(C(=O)N/N=C/c2cccc(Cl)c2)c1-c1cccs1 | -4 | 126* | 3 | 78 | 1 | 98* | Diaph ctr 10uM=94*;Diaphorase 30uM=75*
Nc1nc(=O)n(C2CC(O)C(CO)O2)cc1F (stereo unspecified) | · | 3 | · | · | · | ·
c1nc(SSc2ncnc3nc[nH]c23)c2[nH]cnc2n1 | · | 118* | · | · | · | 108* | Diaph ctr 10uM=-21;Diaphorase 30uM=-15
Nc1nc(SCC(=O)Nc2ccccc2Sc2ccc(Cl)cc2)n[nH]1 | -3 | 110* | 8 | 110 | 8 | 77* | Diaph ctr 10uM=73*;Diaphorase 30uM=54*
O=[N+]([O-])c1ccc(Sc2cccc3cccnc23)c2cccnc12 | -8 | 94* | 4 | 109 | 1 | 53* | Diaph ctr 10uM=66*;Diaphorase 30uM=46
CNS(=O)(=O)c1ccc2nc(NC(=O)c3ccc(N4C(=O)CCC4=O)cc3)sc2c1 | -11 | 64* | 10 | 80 | -2 | 41
SMILES | A3G deaminase | PfGluPho inh | M18AAP inhibitor | Yeast superoxide | APOBEC3A inh | PfGluPho conf | others
CCC(=O)OCCNc1cc(Sc2nc3ccccc3s2)c2nonc2c1[N+](=O)[O-] | 12 | 79* | -28 | 101 | -2 | 64* | Diaph ctr 10uM=-5;Diaphorase 30uM=-6
C/C(=N/NC(=O)c1cccc(N2CCCC2=O)c1)c1ccncc1 | -5 | -2 | -6 | 117 | -4 | ·
CC1=CC(C)(C)N2C(=O)C(=Nc3ccc(O)cc3)c3cccc1c32 | 16 | 94* | 20 | 92 | 4 | 23
O=C(O)/C=C\c1cccc(-n2nnnc2SCc2ccccc2F)c1 | -5 | -43 | -3 | 111 | -2 | ·
O=C(Nc1ccon1)Nc1cccc(Cl)c1Cl | -3 | 20 | -5 | 94 | -1 | ·
COc1ccc2ccccc2c1-c1sc(Nc2ccccc2)n[n+]1-c1ccc(F)cc1 | -7 | 99* | -6 | 103 | 2 | 79* | Diaph ctr 10uM=75*;Diaphorase 30uM=59*
CS(=O)(=O)c1ccc(NC(=O)CCCc2nc3ccccc3c(=O)[nH]2)cc1 | -2 | -9 | · | 95 | 10 | ·
COc1cccc(NC(=O)CN(C)C(=O)c2c(C)nn(CC(C)C)c2Cl)c1 | 2 | -8 | · | 82 | 0 | ·
Cc1cccc(C(=O)Nc2nnc(S(=O)(=O)N3CCC(C)CC3)s2)c1 | -7 | 70* | -2 | 126 | -3 | 23
CSC(=S)N/N=C(\C)c1ccccc1 | -10 | -1 | 6 | 104 | 0 | ·
S=c1[nH]c2ccccc2n1CCOc1ccccc1 | 10 | 37 | 17 | 105 | -7 | ·
Cc1ccc(-c2nn(-c3ccccc3)cc2/C=N/NC(=O)c2ccncc2)o1 | -4 | 60* | 3 | 98 | -4 | -27
CCCCNc1cc(NC(C)=O)cc2cc(OC)c(OC)cc12 | -9 | 72* | 28* | 127 | -7 | 43
CC1=C(C(=O)N2CCOCC2)CC(CC(=O)NCCc2ccccn2)C(=O)N1Cc1ccc(C(C)(C)C)cc1 (stereo unspecified) | · | -14 | · | · | · | ·
[O-]/[N+](=C\c1ccncc1)c1ccccc1 | -3 | 74* | 4 | 103 | -6 | 52* | Diaph ctr 10uM=35;Diaphorase 30uM=9
Cc1ccc(S(=O)(=O)Nc2ccc3c4c(cccc24)CC3)c(C)c1 | -10 | 74* | 2 | 102 | -7 | 26
COc1ccccc1CC(=O)N1CCN(c2ccccc2F)CC1 | -10 | -11 | 1 | 99 | -4 | ·
COc1cc(CNc2ccc(O)cc2)cc(Br)c1OCc1ccccc1F | 0 | 60* | 16 | 105 | 2 | 16
Cc1ccc(-n2c(N)c(C(=O)NCc3cccnc3)sc2=S)cc1 | 6 | 68* | 8 | 93 | -6 | 7
Nc1c(C(=O)NCc2ccco2)sc2nc(N3CCOCC3)c3c(c12)CCCC3 | -1 | 66* | 28 | 100 | -1 | -1

Bioassay records as filed in PubChem BioAssay.
